According to PubChem BioAssay AID932 (The Scripps Research Institute Molecular Screening Center, 2007):
The campaign covered roughly 200,000 compounds. About 5,100 (2.5%) were called active. The sample holds actives, similar compounds and a random draw of the others, so the mix is not that of the screen. Values without a mark were called inactive.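 Rule for the calls: active = activation above the screen-wide mean activation plus 3 SD (cut at about 130% in these data); inactive = the rest.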 Where a SMILES comes first, the peptide text is derived from it. The star is where a group is joined. OPac = O=C(CO*)c1ccccc1; Bz = O=C(c1ccccc1)*

Experiment: STAT1 signaling activators, primary screen, cell-based, HTS, luciferase reporter (AID 932);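 note: raw ratio to IFN-gamma control signal so 100% means no change and 0% no light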
Conditions: NIH 3T3 STAT1-luciferase reporter, IFN-gamma, luminescence; at 5.5 µM; active compounds read high; 100% = IFN-gamma alone, no compound

| SMILES | activation (% of control) |
| --- | --- |
| COc1cc2c3c(c1)/C(=C1/SC(=S)NC1=O)C(=O)N3C(C)(C)C=C2C | 98.1% |
| CC(=O)c1cnc(SCCN2C(=O)c3ccccc3C2=O)nc1C | 95.5% |
| CCOc1ccc2nc(C(=O)N3CCCC(C)C3)sc2c1 (stereo not drawn) | 153% (active) |
| Cc1ccc(/C=C/C(=O)Nc2cc(S(=O)(=O)N3CCCCCC3)ccc2OCC(F)(F)F)o1 | 139% (active) |
| Cc1cccc(C)c1NC(=O)C(c1ccccc1)N1CC(=O)Nc2ccccc21 (stereo not drawn) | 94.6% |
| CN(C)CCCN1C(=O)CSC1c1ccc([N+](=O)[O-])cc1 (stereo not drawn) | 95% |
| N/C(=N\OC(=O)/C=C/c1ccccc1)c1ccc(Br)cc1 | 98.9% |
| CCCC(NC(=O)c1ccco1)c1nc2ccccc2[nH]1 (stereo not drawn) | 97.5% |
| Cc1ccccc1OCC(O)CN1CCN(c2ccccn2)CC1 (stereo not drawn) | 104% |
| CC(C)(C)C(=O)CSc1nc2ccccc2o1 | 150% (active) |
| Cc1ccc(C(=O)N/C(=C\c2cccs2)C(=O)NCCc2ccccn2)cc1C | 103% |
| O=C(NNC(=S)Nc1ccc(Br)cc1Cl)c1ccco1 | 140% (active) |
| Cc1ccccc1OCCC(=O)OCC(=O)NC(C)c1ccccc1 (stereo not drawn) | 99.7% |
| CCC(=O)NC(=Nc1nc2ccccc2s1)NC(=O)CC | 180% (active) |
| Cc1ccc(C(=O)COc2cccc(NC(=O)c3ccco3)c2)cc1 | 93.6% |
| Cc1cc(NC(=O)Nc2ccccc2[N+](=O)[O-])no1 | 114% |
| CCOc1ccc(C(C)=O)cc1CSc1nnc(-c2ccncc2)n1CCOC | 99.7% |
| Cc1csc(NC(=O)CSc2ccc(-c3ccc(F)cc3)nn2)n1 | 112% |
| N#CC(=C1CCCC1)c1nc(-c2ccc(Cl)cc2)cs1 | 110% |
| CN(C(=O)CSc1nnnn1-c1ccccc1)C1CCCCC1 | 103% |
| CC(Nc1nc(N2CCN(CCO)CC2)nc2ccccc12)c1ccccc1 (stereo not drawn) | 106% |
| CS(=O)(=O)n1nc(-c2ccco2)nc1N | 105% |
| Cc1ccc(N(C(=O)c2ccc(S(=O)(=O)N(C)C)cc2)C2C=CS(=O)(=O)C2)cc1 (stereo not drawn) | 96.7% |

| SMILES | activation (% of control) |
| --- | --- |
| O=C(NCc1ccc2c(c1)OCO2)c1ccc(Cl)s1 | 99.1% |
| Cc1ccc(NC(=O)Nc2cccc(C(F)(F)F)c2)nc1 | 129% (active) |
| N#Cc1ccccc1NC(=O)COc1c(Br)cc(Br)c2cccnc12 | 77.3% |
| O=C(Nc1ccc2sc3ccccc3c(=O)c2c1)c1ccccc1Cl | 144% (active) |
| Cc1n[nH]c(=S)n1/N=C/c1ccc(Br)o1 | 104% |
| Cc1cc(C)c2nc(NC(=O)c3ccc4c(c3)OCO4)sc2c1 | 98.5% |
| CN(C(=O)c1ccno1)c1nnc(-c2cccnc2)s1 | 102% |
| COc1cc([C@H](Cc2ccccc2)NC(C)=O)oc(=O)c1 | 96.8% |
| Cc1ccc(C)c(-n2ccnc2SCC(N)=O)c1 | 102% |
| COc1ccc(/C=N/NC(=O)Cn2cc(C(F)(F)F)ccc2=O)cc1 | 97.9% |
| CC(/C=N/NC(=O)c1ccncc1)=C\c1ccco1 | 98.5% |
| CN(C)c1ccnc2sc(C(=O)c3ccccc3)c(N)c12 | 153% (active) |
| Cc1cccc(C)c1N1CCN(S(=O)(=O)N2CCCCC2)CC1 | 96.7% |
| COc1ccc2oc(=O)c(C(=O)N3CCCc4ccccc43)cc2c1 | 97.1% |
| Cc1ccnc(NC(=O)c2ccc(NC(=O)c3ccco3)cc2)c1 | 129% (active) |
| COc1ccc(N2CCN(C(=O)/C(C#N)=C/c3ccccc3)CC2)cc1 | 105% |
| N/C(=N\OC(=O)c1ccc2c(c1)OCO2)c1ccc(Br)cc1 | 144% (active) |
| Cc1nc(-c2ccccc2)sc1C(=O)/C=C/c1ccccc1 | 105% |
| CC(C)n1c(=O)[nH]c2cc(C(=O)Nc3ccccc3)ccc21 | 128% |
| CC(C)CC(=O)N/C(N)=N/c1nc2ccccc2s1 | 123% |
| O=C(OCc1ccc(Br)cc1)c1cccc(-c2nnc(-c3ccccc3)o2)c1 | 112% |
| COc1cc(OC)cc(C(=O)N[C@H](C(=O)Nc2nc3ccccc3[nH]2)C(C)C)c1 | 96.1% |
| Cc1cccc(N(CC(=O)Nc2ccc(-c3nc4ccc(C)cc4s3)cc2)S(C)(=O)=O)c1 | 142% (active) |

| SMILES | activation (% of control) |
| --- | --- |
| O=C(Nc1ccn(Cc2ccc(F)cc2)n1)c1ccncc1 | 94.9% |
| Cc1ccc(NC(=O)c2ccc(S(=O)(=O)NCC3CCCO3)cc2)cc1C (stereo not drawn) | 103% |
| Cn1c(=N)n(CC(O)c2cccs2)c2ccccc21 (stereo not drawn) | 95.5% |
| N#Cc1ccccc1NC(=O)c1cccc(COc2ccc(Cl)cc2Cl)c1 | 132% (active) |
| O=C(CN(CC1CCCO1)C(=O)CNS(=O)(=O)c1ccc(F)cc1)NCc1ccco1 (stereo not drawn) | 109% |
| Cc1cc(C)cc(N(CC(=O)NCCSCc2ccco2)S(C)(=O)=O)c1 | 102% |
| O=C(c1cccc2ccccc12)N1CCN(c2ccccc2F)CC1 | 101% |
| CS(=O)(=O)c1sc2nc(-c3ccccc3)cc(-c3ccccc3)c2c1N | 104% |
| O=C(Cn1cc(C(F)(F)F)ccc1=O)N/N=C/c1ccc(Cl)cc1Cl | 116% |
| COc1ccccc1C(=O)CSc1cccc[n+]1[O-] | 105% |
| Oc1ccc(-c2csc(Nc3cccnc3)n2)cc1 | 110% |
| O=C(CNC(=O)c1ccccc1)NCC(=O)OCC(=O)c1ccccc1 (Bz-Gly-Gly-OPac) | 101% |
| Cc1ccc(-c2cc(C(=O)N/N=C/C=C/c3ccco3)c3ccccc3n2)cc1C | 78.9% |
| CCN1CCC2(CC1)N=C(c1ccc(F)cc1)C(=S)N2C(=O)c1ccc(C)cc1 | 111% |
| CC(=O)c1cc(C#N)c(SCC(=O)C(C)(C)C)nc1C | 140% (active) |
| CS(=O)(=O)n1nc(-c2ccccc2)nc1NCc1ccco1 | 102% |
| CCN(CC)C(=O)c1sc2nc(-c3ccccc3)ccc2c1N | 146% (active) |
| CN(C)Cc1ccc(F)cc1Sc1cc(Cl)ccc1Cl | 98.7% |
| COc1ccc(C2COC(=O)C2=N)c(NC(=O)c2ccccc2)c1 (stereo not drawn) | 107% |
| O=C(CCS(=O)(=O)c1cccc2nsnc12)N1CCN(c2ccccc2F)CC1 | 106% |
| CCOC(=O)/C(C#N)=C/c1ccc(N2CCN(Cc3ccccc3)CC2)cc1 | 107% |
| CCCNC(=S)N1CCCC(c2nc3ccccc3[nH]2)C1 (stereo not drawn) | 94.6% |
